Hit rate of the full screen: of about 2,300 compounds, about 1,500 (65%) were called active. No rule for the calls is given here. So high a share suggests a set chosen from earlier hits. Not all results are given here.
Test: PubChem AID 2252;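 also: 100% = mean of untreated cell control wells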
Conditions: THP-1 viability, CellTiter-Glo luminescence, 72 h; min viability: minimum viability across concentrations, active compounds read low, concentration not given here; series mostly up to 50 µM; viability: at the top concentration

SMILES | viability
CCOC(=O)c1ccc(NC(=O)c2cc3c(s2)CCC3)cc1 | 89% (inactive)
CCC1(CC)C(=O)NC(=O)NC1=Nc1cccc(OC)c1 | 105% (inactive)
CCOc1ccc2nnnn2n1 | 96.2% (inactive)
CCCCC(=O)Nc1ccc(F)c(Cl)c1 | 90.9% (inactive)
Clc1ccc(Cn2cc(Br)cn2)cc1Cl | 85.3% (inactive)
CCOC(=O)CSc1nc(-c2ccccc2)nc2ccccc12 | 103% (inactive)
COc1ccccc1NC(=O)Cn1c(=O)n(CCc2c[nH]c3ccccc23)c(=O)c2cccnc21 | 92% (inactive)
c1ccc(N2CCN(c3nc4ccccc4[nH]3)CC2)nc1 | 88.5% (inactive)
C=CCOc1ccc(-c2n[nH]c(=S)o2)cc1 | 99.7% (inactive)
C=CC1=C(C(=O)O)N2C(=O)[C@@H](NC(=O)/C(=N\O)c3csc(N)n3)[C@H]2SC1 (stereo in doubt) | 92.6% (inactive)
COc1ccc(/C=N/NC(=O)c2cccnc2)cc1 | 91.8% (inactive)
Cc1ccc2cc(-c3noc(C4CCCO4)n3)c(=O)[nH]c2c1 (stereo unspecified) | 93.5% (inactive)
CCOc1ccc(NC(N)=O)cc1 | 103% (inactive)
Clc1ccc(OCc2nn3c(C4CCCCC4)nnc3s2)c(Cl)c1 | 86.5% [at 25 µM] (inactive)
COc1ccccc1CNC(=O)COC(=O)CCC(=O)c1cccs1 | 102% (inactive)
O=c1c2ccccc2ncn1Cc1ccc(Cl)cc1 | 81.6% (inactive)

SMILES | viability
COc1nc(N(C#N)CC(N)=O)nc(N2CCCC2)n1 | 89.8% (inactive)
Cc1ccc(-c2c(C)n([O-])c3c([n+]2=O)CCCC3)o1 | 116% (inactive)
O=S(=O)(c1ccccc1)c1nc(-c2cccs2)oc1NCC1CCCO1 (stereo unspecified) | 81.2% (inactive)
C#CCOCCOCCOCCNc1nc(N2CCN(C(=O)C(Cc3cc4ccccc4[nH]3)n3cc(C(N)C(C)CC)nn3)CC2)nc(N2CCN(C(=O)C(Cc3cc4ccccc4[nH]3)n3cc(C(N)C(C)CC)nn3)CC2)n1 (stereo unspecified) | 92.1% (inactive)
CC[C@H]1OC(=O)[C@H](C)[C@@H](O[C@H]2C[C@@](C)(OC)[C@@H](O)[C@H](C)O2)[C@H](C)[C@@H](O[C@@H]2O[C@H](C)C[C@H](N(C)C)[C@H]2O)[C@](C)(OC)C[C@@H](C)C(=O)[C@H](C)[C@@H](O)[C@]1(C)O | 90.7% [at 25 µM] (inactive)
CCOC(=O)Cc1[nH]nc2c1C(c1ccoc1)C(C#N)=C(N)O2 (stereo unspecified) | 89.2% (inactive)
O/N=C/c1ccc(OCc2ccccc2)c(Cl)c1 | 96.7% [at 25 µM] (inactive)
C#CCOCCOCCOCCNc1nc(N2CCN(C(=O)[C@H](Cc3ccc(O)cc3)n3cc([C@@H](N)CC(C)C)nn3)CC2)nc(N2CCN(C(=O)[C@H](Cc3cc4ccccc4[nH]3)n3cc([C@@H](N)CC(C)C)nn3)CC2)n1 | 97.2% (inactive)
Cc1ncc([N+](=O)[O-])n1CC(=O)NC1CCCC1 | 101% (inactive)
Cc1ccc(N(C(=O)c2sc(C)nc2C)C(C(=O)NCc2ccco2)c2ccccc2)cc1 (stereo unspecified) | 82.3% (inactive)
CCOC(=O)c1ccc(CNCc2ccc(Br)cc2)cc1 | 83.4% (inactive)
Cc1cc(C)cc(NC(=O)C(Sc2nnc(C)c(=O)[nH]2)c2ccccc2)c1 (stereo unspecified) | 101% (inactive)
Nc1ccc(S(=O)(=O)Nc2nccs2)cc1 | 92.6% (inactive)
CC(C)c1cc(C(=O)Nc2ccc3c(c2)OCO3)no1 | 82.2% (inactive)
CC1Cc2ccccc2N1C(=O)CN1C(=O)C(=O)N(Cc2ccccc2)C1=O (stereo unspecified) | 108% (inactive)
